In test [1] the test system is Plasmodium falciparum Sir2 (PF13_0152, Sir2A). The test can be described thus: Plasmodium falciparum Sir2A binding compounds – biochemical, small-molecule microarray, 635 nm fluorescence, primary screen (AID 1098).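 Note: score merges spot fluorescence intensity with its signal-to-noise ratio.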 Conditions: fluorescence 635 nm, higher = more signal.
Test [2] in a line: probe aDKK1 binding to arrayed compounds – biochemical, biotinylated probe, 635/667 nm fluorescence, primary screen (AID 1099).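 Note: score merges 667nm spot fluorescence with signal to noise across triplicate slides.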 Particulars: small-molecule microarray, higher = more signal.
Test [3] can be described thus: probe aCHRDL2 binding to arrayed compounds – biochemical, biotinylated probe, 635/667 nm fluorescence, primary screen (AID 1100). Particulars: small-molecule microarray, higher = more signal.
Test [4] in a line: change in splice reporter luminescence, either direction, cell-based, HEK293, spliceosome inhibition project, primary screen (AID 1101).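 Note: HEK293 cells carrying a splicing-competent luciferase reporter gene; test concentration not given here.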 Particulars: HEK293 splicing luciferase reporter, 24 h, higher = more signal, called active from +8 up or from −8 down. On the technique in general: In a reporter assay the amount or activity of a reporter protein is the signal.
Test [5] deals with Fibroblast growth factor 10 (Homo sapiens) (UniProt O15520). The test can be described thus: compounds binding fibroblast growth factor 10 – biochemical, small-molecule microarray, 635 nm fluorescence, primary screen (AID 1102). Conditions: FGF10 binding, fluorescence 635 nm, higher = more signal.
The subject of test [6] is glycogen synthase kinase-3 (GSK3A per assay name; protocol says GSK3B). The test can be described thus: compounds binding glycogen synthase kinase-3 – biochemical, small-molecule microarray, 635 nm fluorescence, GSK3A, primary screen (AID 1103). Note: the record names both GSK3A and GSK3B. Conditions: fluorescence 635 nm, higher = more signal.
Test [7] has as its target Epidermal growth factor receptor (Homo sapiens) (UniProt P00533). The test can be described thus: compounds binding epidermal growth factor receptor – biochemical, small-molecule microarray, 635 nm fluorescence, primary screen (AID 1104).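 Note: score merges 667 nm emission intensity with spot signal to noise over triplicate slides.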 Conditions: EGFR binding, higher = more signal.
The target of test [8] is Follistatin-related protein 3 (Homo sapiens) (UniProt O95633). As to the kind of experiment: compounds binding follistatin-related protein 3 – biochemical, small-molecule microarray, 635 nm fluorescence, primary screen (AID 1105).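 Note: score merges emission near 667 nm and signal to noise per printed spot across three slides.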 Conditions: FSTL3 binding, higher = more signal.
Test [9] deals with Dickkopf-related protein 1 (Homo sapiens) (UniProt O94907). The test can be described thus: small molecules binding DKK1 protein – biochemical, small-molecule microarray, 635 nm fluorescence scan, primary screen (AID 1106).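 Note: score merges emission near 667 nm with signal to noise over three replicate slides.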 Conditions: higher = more signal.
Test [10] deals with Inhibin beta A chain (activin A). As to the kind of experiment: small molecules binding activin A – biochemical, small-molecule microarray, 635 nm fluorescence scan, primary screen (AID 1107).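 Note: mouse activin A protein probed at 4.33 µg/mL on printed slides; score merges bound-protein fluorescence near 667 nm with spot signal-to-noise.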 Conditions: INHBA, higher = more signal.
Test [11] has as its system Human papillomavirus type 1a protein E7 (residues 44-93). The test can be described thus: small molecules binding HPV E7 44-93 – biochemical, small-molecule microarray, residues 44-93, 635 nm fluorescence, primary screen (AID 1108).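 Note: E7 fragment applied at 1 µg/mL in TBST for 1 h at 4 C; score combines spot fluorescence with its signal to noise ratio.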 Particulars: fluorescence 635 nm, higher = more signal.
Test [12] in a line: hepatitis C replication reporter changes, two-sided – Huh7 cells, luciferase reporter, HCV replication inhibitor project, primary screen (AID 1109).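 Note: huh7 hepatoma cells harbouring a luciferase neomycin HCV replicon reporter; luciferase luminescence as measure of HCV replicon replication; test concentration not given here.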 Conditions: Huh7 HCV replicon luciferase reporter, 48 h; higher = more signal.
The target of test [13] is Left-right determination factor 2 (Homo sapiens) (UniProt O00292). As to the kind of experiment: small molecules binding LEFTY2 protein – biochemical, small-molecule microarray, 635 nm fluorescence scan, primary screen (AID 1110). Particulars: higher = more signal.
The target of test [14] is Calmodulin-1 (Homo sapiens) (UniProt P0DP23). As to the kind of experiment: small molecules binding calmodulin-1 with EGTA – biochemical, small-molecule microarray, Cy5-labelled CALM1, profiling panel (AID 1111).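 Note: labelled calmodulin applied in Tris saline Tween buffer holding calcium plus EGTA and DTT.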 Conditions: Cy5-CALM1 binding fluorescence, higher = more signal.
Test [15] has the same target. The test can be described thus: small molecules binding Ca-loaded calmodulin-1 – biochemical, small-molecule microarray, Cy5-labelled CALM1, plus calcium, artefact control for SMM control-protein annotation, profiling panel (AID 1112).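 Note: score merges spot fluorescence with signal to noise from triplicate slides.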 Conditions: Cy5-CALM1 binding fluorescence, higher = more signal.
Test [16] is described as follows: probe aWnt5a binding to arrayed compounds – biochemical, biotinylated probe, 635/667 nm fluorescence, primary screen (AID 1113).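 Note: score merges 667 nm fluorescence intensity with signal-to-noise per printed feature.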 Particulars: small-molecule microarray, higher = more signal.
Test [17] in a line: probe aShh binding to arrayed compounds – biochemical, biotinylated probe, 635/667 nm fluorescence, primary screen (AID 1114).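 Note: probe is biotin-labelled aShh protein from a stem cell growth factor screen; measures binding of labelled protein to compounds printed on the slide; score merges feature fluorescence at 667 nm with signal-to-noise.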 Conditions: small-molecule microarray, higher = more signal.
Test [18] can be described thus: probe aNog binding to arrayed compounds – biochemical, biotinylated probe, 635/667 nm fluorescence, primary screen (AID 1115).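 Note: probe is biotinylated aNog protein used at 0.15 µg/mL for 1 h at 4 C; z-score combines 667 nm fluorescence of each spot with its signal to noise.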 Conditions: small-molecule microarray, higher = more signal.
In test [19] the target is Torsin-1A-interacting protein 1 (Homo sapiens) (UniProt Q5JTV8). As to the kind of experiment: compound microarray binding of lysate hLAP1 – cell lysate, small-molecule microarray, COS7 lysate, 635/667 nm fluorescence, primary screen (AID 1116). Conditions: 635 nm fluorescence, higher = more signal.
Test [20] deals with Alpha-bungarotoxin (Bungarus multicinctus) (UniProt P60615). As to the kind of experiment: compounds binding labelled alpha-BTX control protein – biochemical, small-molecule microarray, Alexa647 label, 635/667 nm fluorescence, artefact control for SMM control protein annotation, profiling panel (AID 1117). Particulars: alpha-BTX-A647 binding fluorescence, higher = more signal.

Consider four molecules from PubChem BioAssay.

The structures appear in SMILES notation. Where “and” joins values, the source holds several entries; their conditions need not be identical. Equal entries are not always repeated. Calls of active or inactive are those of the source.

Chain of Follistatin-related protein 3 (Homo sapiens) (O95633 whole entry, looked up): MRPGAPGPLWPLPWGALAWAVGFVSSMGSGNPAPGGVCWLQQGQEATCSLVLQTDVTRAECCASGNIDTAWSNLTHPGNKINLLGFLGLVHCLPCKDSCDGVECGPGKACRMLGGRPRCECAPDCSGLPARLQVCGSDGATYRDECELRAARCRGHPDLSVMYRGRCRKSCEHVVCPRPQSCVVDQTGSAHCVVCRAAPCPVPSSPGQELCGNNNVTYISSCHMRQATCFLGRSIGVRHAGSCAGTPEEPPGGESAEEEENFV
Chain of Torsin-1A-interacting protein 1 (Homo sapiens) (Q5JTV8 whole entry, looked up): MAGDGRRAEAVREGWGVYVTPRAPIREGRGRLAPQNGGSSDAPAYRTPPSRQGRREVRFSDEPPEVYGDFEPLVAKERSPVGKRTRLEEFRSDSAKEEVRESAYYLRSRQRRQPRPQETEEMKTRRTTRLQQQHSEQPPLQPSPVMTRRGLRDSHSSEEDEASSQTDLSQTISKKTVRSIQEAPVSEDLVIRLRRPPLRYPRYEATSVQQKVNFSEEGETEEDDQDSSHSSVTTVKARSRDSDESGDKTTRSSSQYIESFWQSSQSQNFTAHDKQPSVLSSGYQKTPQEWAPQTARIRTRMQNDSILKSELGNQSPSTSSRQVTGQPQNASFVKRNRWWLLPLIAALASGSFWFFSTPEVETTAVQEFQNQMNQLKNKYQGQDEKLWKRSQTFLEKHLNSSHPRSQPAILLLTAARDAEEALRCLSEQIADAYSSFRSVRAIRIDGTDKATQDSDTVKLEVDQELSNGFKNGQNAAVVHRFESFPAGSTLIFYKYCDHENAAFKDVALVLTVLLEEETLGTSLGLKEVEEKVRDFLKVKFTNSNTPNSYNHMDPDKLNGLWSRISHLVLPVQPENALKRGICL
Chain of Dickkopf-related protein 1 (Homo sapiens) (O94907 whole entry, looked up): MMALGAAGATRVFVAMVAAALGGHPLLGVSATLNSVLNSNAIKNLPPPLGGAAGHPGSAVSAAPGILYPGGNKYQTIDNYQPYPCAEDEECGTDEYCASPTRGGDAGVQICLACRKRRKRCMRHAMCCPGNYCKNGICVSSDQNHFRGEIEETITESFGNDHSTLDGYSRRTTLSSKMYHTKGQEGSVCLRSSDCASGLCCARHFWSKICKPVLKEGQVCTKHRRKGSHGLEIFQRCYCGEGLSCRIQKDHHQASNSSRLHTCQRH
Chain of Epidermal growth factor receptor (Homo sapiens) (P00533 whole entry, looked up): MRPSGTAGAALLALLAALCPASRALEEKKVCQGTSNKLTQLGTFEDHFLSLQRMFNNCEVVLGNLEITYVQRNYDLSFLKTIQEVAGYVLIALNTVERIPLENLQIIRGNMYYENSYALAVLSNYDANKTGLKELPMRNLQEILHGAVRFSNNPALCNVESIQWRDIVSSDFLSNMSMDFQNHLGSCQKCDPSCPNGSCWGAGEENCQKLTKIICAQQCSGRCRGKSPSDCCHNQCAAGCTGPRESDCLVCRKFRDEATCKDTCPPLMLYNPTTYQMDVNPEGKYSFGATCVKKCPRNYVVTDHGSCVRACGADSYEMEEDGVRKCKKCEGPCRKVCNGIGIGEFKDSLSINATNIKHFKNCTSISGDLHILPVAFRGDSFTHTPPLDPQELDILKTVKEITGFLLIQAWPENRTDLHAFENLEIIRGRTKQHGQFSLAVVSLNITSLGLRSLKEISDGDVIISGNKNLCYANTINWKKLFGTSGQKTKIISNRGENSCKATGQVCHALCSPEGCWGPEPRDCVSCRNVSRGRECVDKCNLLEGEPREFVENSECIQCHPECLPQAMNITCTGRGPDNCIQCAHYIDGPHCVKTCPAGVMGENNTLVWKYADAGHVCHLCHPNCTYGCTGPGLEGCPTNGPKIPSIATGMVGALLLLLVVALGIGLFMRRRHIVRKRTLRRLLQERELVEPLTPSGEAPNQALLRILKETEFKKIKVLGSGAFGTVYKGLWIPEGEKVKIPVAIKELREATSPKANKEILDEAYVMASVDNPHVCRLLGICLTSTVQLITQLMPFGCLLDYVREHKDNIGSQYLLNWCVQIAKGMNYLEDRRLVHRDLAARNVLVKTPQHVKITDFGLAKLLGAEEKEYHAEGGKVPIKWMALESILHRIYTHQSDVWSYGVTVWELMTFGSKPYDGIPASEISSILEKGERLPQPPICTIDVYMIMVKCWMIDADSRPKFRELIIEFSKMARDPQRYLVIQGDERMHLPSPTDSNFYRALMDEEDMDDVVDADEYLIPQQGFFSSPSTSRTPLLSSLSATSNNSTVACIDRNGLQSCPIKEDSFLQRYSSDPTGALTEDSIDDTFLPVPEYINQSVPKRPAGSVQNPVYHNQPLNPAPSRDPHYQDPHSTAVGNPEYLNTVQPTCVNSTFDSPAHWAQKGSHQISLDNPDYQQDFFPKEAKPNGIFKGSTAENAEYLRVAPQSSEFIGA
Chain of Alpha-bungarotoxin (Bungarus multicinctus) (P60615 whole entry, looked up): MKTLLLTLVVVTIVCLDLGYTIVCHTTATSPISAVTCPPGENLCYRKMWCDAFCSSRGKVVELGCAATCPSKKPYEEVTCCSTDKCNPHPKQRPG
Chain of Fibroblast growth factor 10 (Homo sapiens) (O15520 whole entry, looked up): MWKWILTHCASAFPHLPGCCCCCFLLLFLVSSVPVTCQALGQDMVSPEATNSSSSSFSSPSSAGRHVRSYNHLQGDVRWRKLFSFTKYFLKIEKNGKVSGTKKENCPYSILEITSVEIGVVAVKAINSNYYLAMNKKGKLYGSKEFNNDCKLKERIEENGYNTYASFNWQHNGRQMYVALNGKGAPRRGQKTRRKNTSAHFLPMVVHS
Chain of Left-right determination factor 2 (Homo sapiens) (O00292 whole entry, looked up): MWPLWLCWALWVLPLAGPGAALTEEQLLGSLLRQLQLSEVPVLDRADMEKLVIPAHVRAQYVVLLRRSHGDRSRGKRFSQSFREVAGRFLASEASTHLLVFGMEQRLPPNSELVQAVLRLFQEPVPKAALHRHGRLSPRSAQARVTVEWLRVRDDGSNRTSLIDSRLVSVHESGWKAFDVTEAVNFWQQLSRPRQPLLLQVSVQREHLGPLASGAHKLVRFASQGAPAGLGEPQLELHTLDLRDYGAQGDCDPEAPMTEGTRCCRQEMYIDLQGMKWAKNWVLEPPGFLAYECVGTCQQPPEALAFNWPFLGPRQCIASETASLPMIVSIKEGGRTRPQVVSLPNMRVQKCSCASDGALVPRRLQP

As for `CC(C)[Si]1(C(C)C)OCc2cc(CCCc3cc4c(c(CCc5ccccc5)n3)[Si](C(C)C)(C(C)C)OC4)nc(CCc3ccccc3)c21`, the composite z-score in [1] is -1.24 and 0.202; in [2], -0.181 and -0.246; in test [3] it was 0.057 and -0.55; in test [5], -0.0405 and 0.57; in test [6], -0.0221 and 0.559; in [7] it was 0.327 and 0.456. The composite z-score in [8] was -0.291 and 0.745; in [9], -0.106 and 0.458; in test [10], 0.557 and 0.0127; in test [11], 0.206 and 0.469; in test [13] it was 0.0155 and 0.497; in [14], -0.372 and -0.238. Besides, the composite z-score in [15] was 0.797 and -0.487; in test [16], -0.152 and -0.148; in test [17], -0.27 and 0.0141; in test [18], -0.139 and -0.0168; in [19], -0.421 and 0.248; in test [20], -1.36 and 0.0493. In addition, the z-score in test [4] was -1.52 (inactive) and 0.459 (inactive); in test [12], -1.17 and -0.347.

Take `C=CCN(Cc1ccccc1)C(=O)C1N(c2c(Cl)cccc2CO)C(=O)C2C(C(=O)O)C3C=CC21O3` (stereo not given): the composite z-score in test [1] was -1.57 and -0.0019; in test [2], 0.059 and 0.175; in test [3] it was 0.845 and 1.19; in test [5] it was -0.944 and -1.32; in test [6] it was -1.84 and -1.45; in test [7], -1.91 and -1.77. Besides, the composite z-score was -1.61 and -2.46 in [8]; -2.28 and -1.9 in test [9]; -0.934 and -2.5 in test [10]; -2.6 and -0.99 in test [11]; -3.36 and -2.65 in test [13]; -0.998 and -0.846 in test [14]. In addition, the composite z-score in test [15] was 0.686 and 0.031; in test [16], -0.215 and -0.291; in test [17], -0.221 and -0.0866; in [18] it was -0.261 and -0.281; in test [19], -0.74 and -0.831; in [20], -2.7 and -1.89. Further, the z-score in test [4] was -2.02 (inactive) and -0.804 (inactive); in [12], -0.431 and -0.961.

As to `C[C@@H](c1ccccc1)N1C(=O)[C@H]2[C@H]3[C@H](O)[C@H](O)CC(=O)[C@@H]3CC[C@H]2C1=O`, the composite z-score was 0.11 in [1]; -0.152 in test [2]; -0.706 in test [3]; 0.685 in test [5]; 0.59 in [6]; 0.43 in test [7]. Besides, the composite z-score in [8] is 0.599; in test [9] it was 0.943; in test [10] it was -0.838; in [11], 0.189; in test [13], 0.574; in test [14], 0.377. Besides, the composite z-score is -0.241 in test [15]; -0.119 in test [16]; 0.163 in [17]; -0.387 in test [18]; 0.49 in test [19]; -0.0104 in test [20]. Besides, the z-score in test [4] is -1.26 (inactive); in test [12], 0.265.

For the molecule `CC(C)N1CC=CC23O[C@@H]4C=CCCOC(=O)C4[C@H]2C(=O)N(C(C)CO)[C@@H]3C1=O` (stereo not given in full), the composite z-score in [1] is 0.966 and -0.2; in test [2] it was 0.802 and -0.0438; in test [3], 1 and 0.404; in test [5], -0.858 and -0.457; in [6] it was -0.132 and -0.547; in [7], -1.71 and -0.693. The composite z-score in test [8] was -1.66 and -0.676; in [9], -2.56 and -0.647; in [10], 0.644 and 1.35; in test [11], 0.163 and -0.9; in test [13] it was -1.4 and -1.42; in test [14], -0.302 and -0.271. The composite z-score was 0.269 and 0.224 in test [15]; -0.26 and -0.152 in [16]; -0.138 and 0.0305 in [17]; 0.111 and -0.0784 in [18]; 1.62 and 0.0015 in test [19]; -0.712 and -1.74 in test [20]. The z-score in [4] was -1.6 (inactive) and -1.03 (inactive); in test [12], 0.179 and -0.144.
